Laboratory results taken from the supplement of paper PMC13392028.
Whole data set: some 4,100 sequences, median “RBNS R-value (6-mer enrichment in protein-bound RNA vs input library)” near 0.99, cut for the highest 2% near 1.4. This is one part of a sample in which the highest values are shown more often than they occur.

System: PfIESI-1 RRM domain (Plasmodium falciparum ortholog aa 875-1232, GST fusion)
Experiment: RBNS R-value (6-mer enrichment in protein-bound RNA vs input library) (ratio); higher = stronger binding preference; the methods of the paper give 50 / 100 / 500 nM protein instead
Method: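 RNA Bind-n-Seq: recombinant GST-tagged IESI-1 RRM domain was incubated at room temperature with a random 40-nt in vitro transcribed RNA library at 250, 500 or 1000 nM protein. Bound RNA was pulled down on glutathione beads and sequenced. R-value is the enrichment of each 6-mer in the bound RNA relative to the input library. Each 6-mer sits inside the random 40-mer context, not as an isolated oligo. Values are replicate 1 only.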

| Sequence | RBNS R-value (protein concentration: 250 nM) | RBNS R-value (protein concentration: 500 nM) | RBNS R-value (protein concentration: 1000 nM) |
| --- | --- | --- | --- |
| CCGAGA | 1.59 | 1.4 | 1.41 |
| UGCUAU | 0.951 | 0.947 | 0.896 |
| AAAAAG | 1.2 | 1.37 | 1.29 |
| UGGGUC | 0.985 | 0.933 | 1.01 |
| CCUUUA | 0.814 | 0.763 | 0.779 |
| CCCCGA | 1.37 | 1.23 | 1.31 |
| UGUAAU | 0.85 | 0.907 | 0.853 |
| UGAUGC | 2.31 | 2.42 | 1.91 |
| AGUGAA | 0.981 | 1.04 | 1.05 |
| CGUUCA | 0.9 | 0.886 | 0.924 |
| GAUUCU | 1.53 | 1.6 | 1.33 |
| AUGGCA | 1.28 | 1.26 | 1.16 |
| GAUGCU | 1.34 | 1.37 | 1.24 |
| GAUUCA | 1.44 | 1.56 | 1.35 |
| CCAUCU | 0.967 | 0.915 | 0.956 |
| GGCAUU | 1.01 | 0.953 | 0.972 |
| CUUUGA | 1.35 | 1.41 | 1.26 |
| AUGUGC | 1.04 | 1.07 | 1 |
| CAUCAC | 0.917 | 0.894 | 0.935 |
| CCCUGU | 0.962 | 0.898 | 0.981 |
| CUGAUG | 2.47 | 2.58 | 1.97 |
| CGCCCG | 1.43 | 1.22 | 1.33 |
| GGUGAA | 0.997 | 1.06 | 1.06 |

| Sequence | RBNS R-value (protein concentration: 250 nM) | RBNS R-value (protein concentration: 500 nM) | RBNS R-value (protein concentration: 1000 nM) |
| --- | --- | --- | --- |
| GAAAAU | 1.12 | 1.29 | 1.19 |
| CUUUGU | 0.825 | 0.805 | 0.863 |
| GAUUUG | 1.88 | 1.94 | 1.51 |
| UACCGC | 0.938 | 0.867 | 0.916 |
| UUGAUG | 2.95 | 3.14 | 2.32 |
| ACCCGG | 1.44 | 1.25 | 1.32 |
| UUCAUC | 0.934 | 0.912 | 0.924 |
| CGAUAC | 1.04 | 1.03 | 1.02 |
| UCUUGA | 1.3 | 1.32 | 1.25 |
| UUUUGC | 1.06 | 1.04 | 1.02 |
| UCCACU | 0.991 | 0.933 | 0.95 |
| AUGAGA | 1.23 | 1.31 | 1.23 |
| CGAUAA | 0.968 | 1.04 | 0.996 |
| UGGAGC | 1.03 | 1 | 1.02 |
| GGAUAG | 1.02 | 0.975 | 0.995 |
| GAUGUC | 1.37 | 1.39 | 1.29 |
| GCCUCA | 0.982 | 0.946 | 1.02 |
| UUAUGC | 0.832 | 0.799 | 0.831 |
| UGAUUU | 3 | 3.23 | 2.3 |
| AGAUAG | 0.998 | 1.07 | 1.04 |
| CAUUAA | 0.748 | 0.797 | 0.751 |
| GAUUCC | 1.51 | 1.47 | 1.38 |
| GAUGAU | 2.43 | 2.58 | 1.9 |

| Sequence | RBNS R-value (protein concentration: 250 nM) | RBNS R-value (protein concentration: 500 nM) | RBNS R-value (protein concentration: 1000 nM) |
| --- | --- | --- | --- |
| AAUUUC | 1.06 | 1.11 | 1.05 |
| AGUACG | 0.91 | 0.935 | 0.91 |
| CCACGA | 1.17 | 1.13 | 1.15 |
| UUGGGU | 0.975 | 0.933 | 0.982 |
| GCACCC | 1.5 | 1.26 | 1.33 |
| UAUGAU | 1.95 | 2.17 | 1.61 |
| CUGACA | 1.13 | 1.11 | 1.11 |
| GAAUGU | 0.918 | 1.01 | 0.982 |
| AGGGAG | 1.09 | 1.11 | 1.06 |
| ACAACG | 0.949 | 0.979 | 0.966 |
| ACACCU | 1.23 | 1.16 | 1.12 |
| GUUCCU | 1.02 | 0.962 | 1.01 |
| CACCCC | 1.3 | 1.16 | 1.24 |
| GCGAUC | 0.968 | 0.948 | 1.02 |
| UGAUAU | 1.5 | 1.69 | 1.38 |
| CAGUCU | 0.933 | 0.914 | 0.963 |
| AGAUGC | 1.18 | 1.17 | 1.14 |
| AGGAUG | 1.1 | 1.1 | 1.12 |
| AUAUGA | 1.1 | 1.23 | 1.07 |
| UGGACA | 0.973 | 0.993 | 0.99 |
| GGAUAU | 0.937 | 0.921 | 0.959 |
| AGGCGG | 1.02 | 0.987 | 1.05 |
| GAGAGA | 1.26 | 1.29 | 1.28 |

| Sequence | RBNS R-value (protein concentration: 250 nM) | RBNS R-value (protein concentration: 500 nM) | RBNS R-value (protein concentration: 1000 nM) |
| --- | --- | --- | --- |
| AUGAUU | 2.75 | 3 | 2.19 |
| GAUGAC | 1.8 | 1.8 | 1.51 |
| CGUGAG | 0.982 | 0.993 | 1.05 |
| GCCCUG | 1.19 | 1.1 | 1.14 |
| CAUGUU | 0.853 | 0.856 | 0.878 |
| GUGAAA | 1.01 | 1.12 | 1.09 |
| CUGAUC | 1.29 | 1.27 | 1.2 |
| CGAUCA | 0.917 | 0.906 | 0.977 |
| AAAUAA | 0.785 | 0.993 | 0.847 |
| CUAACC | 0.953 | 0.903 | 0.903 |
| AACCCC | 1.11 | 1.05 | 1.08 |
| CUCCCU | 0.934 | 0.873 | 0.909 |
| UAAAAA | 0.951 | 1.17 | 1.05 |
| CAGAAU | 1.12 | 1.18 | 1.15 |
| GCUUGC | 1.01 | 0.943 | 0.985 |
| UCGACU | 0.956 | 0.919 | 0.936 |
| ACUUGU | 0.921 | 0.923 | 0.962 |
| ACCCGU | 1.24 | 1.12 | 1.19 |
| AGGAUU | 1.04 | 1.06 | 1.06 |
| CAUUUC | 0.964 | 0.947 | 0.999 |
| ACCUAU | 0.891 | 0.846 | 0.828 |
| UAUUCU | 0.875 | 0.813 | 0.832 |
| AAAAAA | 1.25 | 1.51 | 1.36 |
